RE007 growth inh – less growth of the S. pombe RE007 Vpr strain; S. pombe RE007 Vpr strain, BacTiter-Glo ATP luminescence, 24 h; Potency, µM (top dose mostly 92.2 µM), for inactives: at the highest dose activity change, negative = less growth, hits mostly inhibitors; actives 0.21% (n = 360,000); AID 651644; active = well fitted falling curve with a large enough effect; inconclusive = small, poorly fitted or top-dose-only effect; inactive = no such curve, though single readings can be large or run the other way; note: potency is the fitted concentration of half-maximal effect; % is set by controls: 0 for no effect and ±100 for the full control effect; nearly all actives have a fitted effect of over 50% in size
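Fission yeast RE007 carrying one integrated HIV-1 vpr copy, seeded at OD 0.01 in PMG+AL medium with 23 nL pinned compound. Grown 24 h at 30 degrees; viability read by BacTiter-Glo luminescence after 5 min.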
Cycloheximide cs – affects cycloheximide protein synthesis inhibition readout, counter-screen; cell reporter, cycloheximide protein synthesis inhibition counterscreen; max response, %; actives 12% (n = 300,000); in the data active = max response mostly above about 13%, no sharp cut-off; inactive = mostly below about 14%; note: read at 38.3 µM for the half of the compounds with a filed dose; 0% is about no effect
LmPK inhibitor – inhibitors of Leishmania mexicana pyruvate kinase; actives 0.37% (n = 290,000); Potency, µM (doses to about 57.5 µM), for inactives: at the top dose activity change, negative = inhibition, hits mostly inhibitors; purified LmPK, Kinase-Glo ATP luminescence, 1 h; AID 1721; Q27686; note: potency is the fitted concentration of half-maximal effect; % is set by controls: 0 for no effect and ±100 for the full control effect
Target sequence (Q27686 whole entry, looked up): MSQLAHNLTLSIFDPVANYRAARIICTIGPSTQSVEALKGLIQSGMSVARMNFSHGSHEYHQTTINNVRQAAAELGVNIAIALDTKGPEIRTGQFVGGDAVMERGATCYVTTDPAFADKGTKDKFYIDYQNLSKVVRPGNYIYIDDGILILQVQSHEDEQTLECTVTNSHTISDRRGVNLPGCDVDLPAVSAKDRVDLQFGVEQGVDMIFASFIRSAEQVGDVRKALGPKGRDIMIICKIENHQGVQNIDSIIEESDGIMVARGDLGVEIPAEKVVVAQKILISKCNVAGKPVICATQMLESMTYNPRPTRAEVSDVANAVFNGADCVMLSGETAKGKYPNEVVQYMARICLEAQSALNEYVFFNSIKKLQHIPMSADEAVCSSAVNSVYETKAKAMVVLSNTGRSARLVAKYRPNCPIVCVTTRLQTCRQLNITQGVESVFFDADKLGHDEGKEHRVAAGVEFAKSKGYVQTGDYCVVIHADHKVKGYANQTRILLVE
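0.1 nM LmPK, 0.5 mM PEP, 0.1 mM ADP; 50 mM imidazole pH 7.2, 7 mM MgCl2, 50 mM KCl; 1 h RT. Kinase-Glo luminescence readout, normalized to no-enzyme (full inhibition) and uninhibited wells.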
Shiga inhibitor – inhibitors of Shiga toxin in Vero cells; Vero cells, Shiga toxin protein synthesis inhibition reporter; inhibition, % at 38.7 µM; actives 9.2% (n = 290,000); AID 2315; in the data active = inhibition mostly above about 28%, no sharp cut-off; inactive = mostly below about 43%; note: 0% is about no effect
TbPYK inhibitor – blocks Trypanosoma brucei pyruvate kinase; Q57TT1; Potency, µM (doses to about 76.8 µM), without a hit: at the top dose activity, negative = inhibition, actives largely listed as inhibitors; actives 0.12% (n = 410,000); TbPYK enzyme, Kinase-Glo Plus ATP luminescence, 45 min; AID 624173; note: potency is the fitted concentration of half-maximal effect; % is set by controls: 0 for no effect and ±100 for the full control effect; nearly all actives have a fitted effect of over 50% in size
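TbPYK + substrate in 50 mM TEA pH 7.2, 100 mM KCl, 10 mM MgCl2, 0.05% BSA, 0.01% Tween-20; cpd pinned; ADP 130 uM final; 45 min RT; Kinase-Glo Plus 10 min; luminescence endpoint.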
Giardia FBPA inh – Giardia lamblia aldolase inhibition; A8B2U2; purified Giardia FBPA; Potency, µM (highest dose often 59.6 µM), for the others: top-dose activity, negative = inhibition, hits mostly inhibitors; actives 0.71% (n = 290,000); note: potency is the fitted concentration of half-maximal effect; % is set by controls: 0 for no effect and ±100 for the full control effect; nearly all actives have a fitted effect of over 55% in size
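Giardia FBPA (40 nM reagent) was preincubated 10 min at RT with compound (up to 57.5 uM final), then substrate plus GAPDH/TPI/NAD/arsenate coupling system with diaphorase/resazurin was added; resorufin fluorescence (525/598 nm) was read after 20 min.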
Starred values were filed as active, the others as inactive; u = inconclusive; x = no result given; + = active, no number; [ ] = another dose, or the depositor's remark. Shown is part of a subset that was picked to be rich in hits. Unless noted, calls come from the whole dose curve; as a rule, active = well fitted curve in the direction sought with a large enough effect; inconclusive = small, poorly fitted or top-dose-only effect, or another doubt; inactive = no such curve, though single readings can be large; an effect the other way counts as inactive or inconclusive.

SMILES	RE007 growth inh	Cycloheximide cs	LmPK inhibitor	Shiga inhibitor	TbPYK inhibitor	Giardia FBPA inh
Clc1ccc(/C=N/N2CCCCC2)cc1	-1.3%	28.6*	-24.4%	33.6*	10.3%	-7.1%
O=c1c2ccccc2sn1-c1ccc(S(=O)(=O)N2CCCC2)cc1	0.1%	7.2	9.0%	8.4	6.31µM*	-23.0%
Cc1nc(NC(=O)c2ccccc2)sc1-c1csc(Nc2cccc(F)c2)n1	x	13.4*	-0.8%	61.8	x	-15.9%
COCCNC(=O)CCn1c(=O)[nH]c2cc(OC)c(OC)cc2c1=O	x	x	x	x	0.4%	x
CCOC(=O)C1CCCN(C2CC(=O)N(c3ccc(C(C)C)cc3)C2=O)C1 (configuration not stated)	35.5µM*	-0.7	5.8%	-0.9	2.8%	-6.5%
CN1CCc2c(cc(O)c(O)c2Cl)C(c2cccc(Cl)c2)C1 (configuration not stated)	x	x	x	x	x	-3.9%
O=C(COc1ccc(Cl)cc1)Nc1ccc(Cl)cn1	-14.9%	26.0*	0.9%	34.2	2.1%	-0.7%
COc1ccc(-c2cc(C(=O)Nc3ccccc3F)on2)cc1	-7.3%	32.7*	-5.5%	79.7*	-2.3%	8.6%
COc1ccccc1/C=C1\NC(=S)N(CC2CCCO2)C1=O (configuration not stated)	12.3%	27.4*	4.7%	39.7	-18.8%	-11.4%
Cc1ccc(-c2nnc(N)o2)cc1	-14.9%	14.0	1.5%	30.3	-1.2%	2.4%
Cc1ccc(-c2nn(Cc3ccccc3)cc2C=O)cc1C	1.1%	49.4*	-0.2%	+	0.5%	-2.9%
COc1ccc(Cl)cc1C(=O)O/N=C(\N)c1ccc(Cl)cc1	-1.8%	8.2	0.9%	5.6	-9.8%	-1.9%
Cc1nc(Nc2ccccc2C(F)(F)F)sc1C(=O)N(C)C	-10.2%	26.1*	4.9%	44.8*	-6.4%	-0.7%
Nc1ccc(N=Nc2ccccc2)c2ccccc12	3.1%	22.4*	1.4%	21.7	-2.5%	-2.0%
O=C(CN1CCCCCC1)NN(Cc1ccccc1)c1ccccc1	13.9%	-1.0	3.3%	-13.3	12.5%	u
COc1cc(CN(C(=O)c2ccc(OC(C)C)cc2)c2ccccn2)cc(OC)c1OC	x	x	x	x	1.9%	x
COc1cc(OC)c(C(=O)O/N=C(\N)c2ccc(C)cc2)cc1OC	6.6%	15.0*	0.2%	11.5	-4.3%	-8.4%
CC1CCN(C(=O)CSc2nc3c(c(=O)n2C)SCC3)CC1	-3.1%	17.9*	-6.1%	12.8	-9.3%	x
NC(=O)C1=CN(C2OC(COP(=O)(O)OP(=O)(O)OC[C@H]3O[C@@H](n4cnc5c(N)ncnc54)[C@H](OP(=O)(O)O)[C@H]3O)C(O)C2O)C=CC1 (some centres not stated)	x	x	x	x	x	-1.7%
Cc1ccc(NC(=O)C(Cc2c[nH]c3ccccc23)NC(=O)OCC(C)C)cc1 (configuration not stated)	x	x	x	x	-2.2%	x
Cc1ccc(NC(=O)c2oc3ccccc3c2NC(=O)C2CCCCC2)cc1	x	x	x	x	-2.2%	x
Oc1ccc(-c2n[nH]c(=S)n2-c2ccc3c(c2)OCCO3)cc1	18.2%	36.8*	u	58.9*	4.47µM*	-6.1%
CC1CCCC(C)N1/N=C/c1ccc([N+](=O)[O-])cc1 (configuration not stated)	-10.7%	42.7*	-0.1%	54.1*	-5.1%	-6.6%
COc1cc(/C=C2\C(=O)NC(=O)N(c3ccc(C)cc3)C2=O)cc(OC)c1O	-0.5%	-5.4	-2.8%	-4.6	u	u
CC(=O)c1ccc(NC(=O)CN2C(=O)CCc3ccccc32)cc1	x	x	x	x	0.0%	x
SMILES	RE007 growth inh	Cycloheximide cs	LmPK inhibitor	Shiga inhibitor	TbPYK inhibitor	Giardia FBPA inh
COc1ccc(N2C(=O)NC(=O)/C(=C/c3ccc4c(c3)Cc3ccccc3-4)C2=O)cc1	x	28.7*	-4.1%	33.9	x	-13.4%
COC(=O)c1ccccc1NC(=O)COc1ccc2c(c1)OCO2	2.0%	5.7	0.1%	12.4	-2.7%	-9.9%
Cn1nnnc1SCc1ccc(CSc2nnnn2C)cc1	2.0%	-3.5	-0.4%	11.4	1.2%	0.9%
COc1ccccc1N1CCN(c2nc3ccccn3c(=O)c2C=O)CC1	9.6%	29.2*	0.9%	34.9*	-10.0%	-1.0%
CCCCCCOc1ccc(N2C(=O)CC(N3CCC(C(=O)OCC)CC3)C2=O)cc1 (configuration not stated)	4.8%	2.7	3.5%	13.4	-4.0%	5.6%
Cc1cccc(NC(=O)CSc2nc(=O)n(Cc3ccncc3)c3c2CCC3)c1C	x	x	x	x	-6.3%	x
S=C(NCc1ccco1)Nc1ccc(Cl)c(Cl)c1	5.7%	31.1*	3.5%	60.0	-8.4%	-1.6%
O=c1oc2ccc3ccccc3c2cc1-c1nc2ccccc2o1	u	x	x	x	-1.0%	x
Cc1cc(C)c(Cn2c(=O)n(CCC(=O)NCc3ccc4c(c3)OCO4)c(=O)c3ccccc32)c(C)c1	x	x	x	x	2.7%	x
Cn1c(CO)cnc1SCC(=O)c1ccc(F)cc1	-6.1%	23.7*	-1.7%	75.0*	0.5%	-9.5%
Cn1nnnc1SCc1nnc(-c2ccccc2Br)o1	12.6%	32.6*	6.7%	86.1*	-10.7%	5.7%
O=C(N[C@H]1N=C(c2ccccc2F)c2cccc3c2N(CC3)C1=O)c1cc2ccccc2[nH]1	x	x	x	x	5.2%	x
CCOC(=O)c1nc(NCCc2ccccc2)sc1C	-13.8%	52.7*	7.4%	132.6*	3.0%	3.0%
COc1ccc2c(C)c(CCC(=O)NCc3ccc(Cl)cc3)c(=O)oc2c1C	x	x	x	x	-1.5%	x
O=C(CSc1nnc(-c2ccccc2)o1)N1CCCCC1	-10.9%	18.0*	-3.0%	90.2*	1.0%	6.8%
O=C(/C=C/c1ccccc1Cl)Nc1cccc(O)c1	-18.0%	26.0*	-11.3%[11.5 µM]	78.4*	-6.4%	-20.1%
O=C(CSc1nc2ccccc2o1)N/N=C/c1ccco1	15.7%	21.3*	-4.1%	50.1*	3.7%	-22.8%
Cc1cc(NC(=O)c2ccc(NC(=O)CCS(=O)(=O)c3cccs3)cc2)ccc1Br	x	x	x	x	-7.5%	x
COc1ccc(-c2nc(-c3ccc(NC(=O)c4ccc(Br)o4)cc3)no2)cc1OC	-2.2%	29.1*	-6.5%	46.1*	-7.4%	-3.9%
CC(=O)OCC1OC(C#CCC2CCCCC2)C=CC1OC(C)=O (configuration not stated)	x	x	x	x	x	-1.7%[12.9 µM]
CCOC(=O)C1CCCN(C2CC(=O)N(c3cccc(C(F)(F)F)c3)C2=O)C1 (configuration not stated)	8.91µM*	11.1	-1.6%	-7.9	5.0%	-19.5%
O=[N+]([O-])c1ccc(/C=N/N2CCCCC2)cc1	-13.8%	34.3*	-0.6%	127.5*	1.1%	3.6%
O=c1oc2ccccc2cc1-c1nc2ccccc2o1	u	37.8*	u	71.0*	-4.9%	x
O=C(OC(C(=O)NCc1ccco1)C(OC(=O)c1ccccc1)C(=O)NCc1ccco1)c1ccccc1 (configuration not stated)	-7.2%	16.6*	4.4%	66.1*	4.2%	1.2%
COC(=O)c1ccc(N2C(=O)CC(N3CCC(n4c(=O)[nH]c5ccccc54)CC3)C2=O)cc1 (configuration not stated)	14.1µM*	-1.6	-0.4%	14.8	-8.3%	0.0%
CC(C)NC(=O)c1ccc2c3n(nc2c1)-c1ccccc1CO3	-29.8%	22.0*	12.6µM*	30.3	u	6.0%

Compound activity: PubChem, National Center for Advancing Translational Sciences (NCATS)
